Sampled rows, rich in hits. Any-hit rate of the full collection: about 12%.
Sfp inh – Sfp phosphopantetheinyl transferase inhibition | Q9F4F7 | actives 3.5% (n = 310,000) | Potency, µM, for the others: largest response in the series, negative = inhibition, usual class: inhibitors | Biochemical Sfp PPTase activity, qHTS;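 further: the enzyme is Sfp with the accession as filed and its product quenches rhodamine fluorescence; 0% = enzyme reaction without inhibitor and -100% = no enzyme wells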
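Buffer: 50 mM Hepes-Na pH 7.6, 10 mM MgCl2, 0.01% Nonidet P-40, 0.01% BSA. Enzyme 15 nM, pre-exposed to compound 15 min; substrates then added and fluorescence change tracked over 30 min.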
L3MBTL1 inh – L3MBTL1 (human) inhibition | AlphaScreen L3MBTL1–H3K9me1 peptide binding | Potency, µM (doses to about 57.1 µM), inactives show at the highest dose activity, negative = inhibition, usual class: inhibitors | actives 0.66% (n = 230,000); further: on the % scale 0 is the no-effect control and ±100 the full control effect; nearly all actives have a fitted effect of over 60% in size
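Displacement of a biotinylated histone H3(1-15) peptide monomethylated at Lys9 (75 nM) from L3MBTL1 (50 nM) was measured by AlphaScreen after a 30 min room-temperature compound incubation; cefsulodin titration served as intraplate control.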
G9a inh – blocks human histone lysine methyltransferase G9a. actives 8.8% (n = 350,000). Potency, µM (titrated, usually from 102 µM), inactives show at the top dose activity, negative = inhibition, most hits filed as inhibitors. G9a H3K9 monomethylation, AlphaScreen, 2 h; further: on the % scale 0 is the no-effect control and ±100 the full control effect; nearly all actives have a fitted effect of over 75% in size
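Signal arises when biotinylated H3K9 peptide, once monomethylated, bridges streptavidin donor and antibody-captured acceptor beads. Enzyme at 20 nM was preincubated 15 min with test compounds; peptide 500 nM and SAM 20 uM then reacted for 2 h.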
JMJD2A Tudor inh – blocks the human JMJD2A Tudor domain. O75164. AlphaScreen JMJD2A-Tudor / H3K4me3 peptide binding. Potency, µM (highest dose often 114 µM), for the others: at the top dose activity change, negative = inhibition, usual class: inhibitors. actives 4.4% (n = 390,000). AID 504339; further: on the % scale 0 is the no-effect control and ±100 the full control effect; nearly all actives have a fitted effect of over 50% in size
HP1b chromo inh – inhibitors of HP1-beta chromodomain binding to methylated histone tails; P83916; Potency, µM (doses to about 114 µM), for inactives: at the highest dose activity change, negative = inhibition, actives largely listed as inhibitors; AlphaScreen HP1-beta / biotin-H3K9me3 peptide binding; actives 0.56% (n = 390,000); further: nearly all actives have a fitted effect of over 70% in size
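AlphaScreen: HP1-beta (50 nM) preformed 30 min with biotin-H3(1-18)K9me3 peptide (50 nM) in PBS pH 7.4, 0.01% Tween-20. Compound added for 30 min at RT, then streptavidin donor/nickel chelate acceptor beads (10 ug/mL) for 30 min.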
BAZ2B inh – BAZ2B (human) inhibition | Q9UIF8 | AlphaScreen BAZ2B-H3K14Ac peptide displacement | Potency, µM (doses to about 114 µM), for the others: top-dose activity change, negative = inhibition, usual class: inhibitors | actives 4.4% (n = 360,000); further: on the % scale 0 is the no-effect control and ±100 the full control effect; nearly all actives have a fitted effect of over 60% in size
Target sequence (Q9UIF8 whole entry, looked up): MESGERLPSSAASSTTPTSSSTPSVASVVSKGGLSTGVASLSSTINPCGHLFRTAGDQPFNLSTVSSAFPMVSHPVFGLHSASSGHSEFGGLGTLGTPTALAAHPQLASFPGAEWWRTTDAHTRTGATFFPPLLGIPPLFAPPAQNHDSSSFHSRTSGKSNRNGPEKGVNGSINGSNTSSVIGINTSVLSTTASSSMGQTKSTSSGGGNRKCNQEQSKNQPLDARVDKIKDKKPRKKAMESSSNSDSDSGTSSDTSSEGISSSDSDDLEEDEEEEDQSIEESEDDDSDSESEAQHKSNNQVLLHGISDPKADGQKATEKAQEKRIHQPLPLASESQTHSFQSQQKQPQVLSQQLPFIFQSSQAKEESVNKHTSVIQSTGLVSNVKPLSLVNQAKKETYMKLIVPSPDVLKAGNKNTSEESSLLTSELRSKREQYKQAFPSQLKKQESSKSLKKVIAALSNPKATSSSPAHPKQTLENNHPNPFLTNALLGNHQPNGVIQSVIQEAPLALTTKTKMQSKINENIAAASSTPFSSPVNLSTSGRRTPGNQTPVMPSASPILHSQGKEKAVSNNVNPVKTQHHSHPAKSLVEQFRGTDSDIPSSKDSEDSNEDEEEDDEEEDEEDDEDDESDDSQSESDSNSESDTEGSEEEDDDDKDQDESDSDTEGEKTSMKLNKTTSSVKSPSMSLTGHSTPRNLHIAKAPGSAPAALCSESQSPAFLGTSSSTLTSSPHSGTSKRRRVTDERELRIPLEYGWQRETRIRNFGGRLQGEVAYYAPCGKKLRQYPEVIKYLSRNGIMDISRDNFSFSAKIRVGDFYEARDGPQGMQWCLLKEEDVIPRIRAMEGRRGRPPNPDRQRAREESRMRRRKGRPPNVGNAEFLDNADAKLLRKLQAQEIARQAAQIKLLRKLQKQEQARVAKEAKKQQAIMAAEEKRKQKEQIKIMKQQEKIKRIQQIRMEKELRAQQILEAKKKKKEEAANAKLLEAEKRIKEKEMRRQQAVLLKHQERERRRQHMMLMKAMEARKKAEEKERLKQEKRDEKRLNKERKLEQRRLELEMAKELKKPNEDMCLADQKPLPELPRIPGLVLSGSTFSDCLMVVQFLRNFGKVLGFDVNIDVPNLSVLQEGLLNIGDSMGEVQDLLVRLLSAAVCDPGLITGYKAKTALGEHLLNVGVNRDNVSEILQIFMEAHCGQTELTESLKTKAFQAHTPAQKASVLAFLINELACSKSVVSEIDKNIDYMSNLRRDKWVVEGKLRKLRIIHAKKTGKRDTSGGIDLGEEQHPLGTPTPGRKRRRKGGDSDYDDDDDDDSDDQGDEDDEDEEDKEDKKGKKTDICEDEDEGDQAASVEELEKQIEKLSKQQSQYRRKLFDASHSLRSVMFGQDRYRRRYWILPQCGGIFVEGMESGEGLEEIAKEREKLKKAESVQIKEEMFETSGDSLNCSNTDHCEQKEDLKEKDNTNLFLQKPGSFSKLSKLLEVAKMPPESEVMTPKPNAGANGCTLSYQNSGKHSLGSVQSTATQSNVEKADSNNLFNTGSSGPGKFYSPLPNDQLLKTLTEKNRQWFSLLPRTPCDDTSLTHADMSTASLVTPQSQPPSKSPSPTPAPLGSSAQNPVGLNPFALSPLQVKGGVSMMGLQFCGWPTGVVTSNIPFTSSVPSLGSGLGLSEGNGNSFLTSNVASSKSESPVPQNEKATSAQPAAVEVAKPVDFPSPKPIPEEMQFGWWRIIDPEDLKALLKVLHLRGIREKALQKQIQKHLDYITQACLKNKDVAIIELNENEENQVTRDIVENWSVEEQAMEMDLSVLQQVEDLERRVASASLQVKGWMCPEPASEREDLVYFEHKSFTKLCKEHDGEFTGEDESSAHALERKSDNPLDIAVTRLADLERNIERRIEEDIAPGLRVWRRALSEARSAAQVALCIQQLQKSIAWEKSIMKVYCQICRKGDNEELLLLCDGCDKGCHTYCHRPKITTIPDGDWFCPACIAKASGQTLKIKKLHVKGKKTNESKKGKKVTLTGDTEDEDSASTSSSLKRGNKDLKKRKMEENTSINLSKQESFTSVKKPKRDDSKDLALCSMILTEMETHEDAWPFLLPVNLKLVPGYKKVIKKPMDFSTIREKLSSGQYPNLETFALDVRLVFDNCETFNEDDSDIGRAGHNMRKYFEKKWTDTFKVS
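Inhibition is scored as reduced AlphaScreen emission. The BAZ2B/b-H3(5-23)K14Ac complex (50 nM each) in PBS pH 7.4, 0.01% Tween-20 meets compound (up to 110 uM) for 30 min at RT before bead addition.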
Active calls of the source: *; ? = inconclusive; / = no result shown; ! = a repeat was not active; [ ] = remark or other dose. The call rests on the fitted dose curve; in most records, active means well fitted curve in the direction sought with a large enough effect; inconclusive means small, poorly fitted or top-dose-only effect, or another doubt; inactive means no such curve, though single readings can be large; an effect the other way counts as inactive or inconclusive. Potency means the concentration at half of the fitted maximal effect.

SMILES	Sfp inh	L3MBTL1 inh	G9a inh	JMJD2A Tudor inh	HP1b chromo inh	BAZ2B inh
COc1ccc2c3n([n+]([O-])c2c1)CCN=C3c1ccc(Cl)cc1	/	-8%	5%[2.33 µM]	?	19%	-28%
COc1ccc(N2CC(NC(=O)C3CCCC3)CC2=O)cc1 (centres undefined)	/	/	-9%[59 µM]	-11%	3%	-12%
COC(=O)c1c(-c2cccs2)csc1NC(=O)c1cc(OC)c(OC)c(OC)c1	/	/	?	89µM*	?	?
O=S(=O)(c1ccc2[nH]c3c(c2c1)CCCC3)N1CCCCC1	-7%	/	/	0%	47%	25µM*
CCOC(=O)C1=C(C)OC(N)=C(C#N)C1c1cc(SCC)oc1C (centres undefined)	11%	/	45µM*	-18%	21%	?
S=c1[nH]c2cc3ccccc3cc2[nH]1	56µM*!	32%	2.2µM*	-23%	1%	-18%
CC1(OC(=O)c2ccc(Cl)nc2)C(=O)C=c2cc(-c3ccsc3)ncc2=C1OC(=O)C1CCCC1 (centres undefined)	6%	/	/	/	/	/
COc1ccc(-c2nc(C)c(C(C)=O)n2O)cc1[N+](=O)[O-]	-4%	7%	56µM*	-26%	37%	-16%
COc1ccc(N2CCN(C(=O)c3ccc(S(=O)(=O)N4CCCCCC4)cc3)CC2)cc1	/	-4%	?	?	-23%	13%
CCC(=O)N1c2ccccc2CC1C(=O)NCCCN1CCN(c2ccc(F)cc2)CC1 (centres undefined)	/	/	9%[59 µM]	-25%	34%	-20%
COc1ccc(C)cc1NC(=O)CCS(=O)(=O)c1cc2c3c(c1)CCN3C(=O)CC2	/	/	8.9µM*	32µM*	71µM*	-16%
CC(C)c1nn2c(=O)cc(COC(=O)c3cccs3)nc2s1	/	/	11%[59 µM]	-15%	-19%	-3%
NC(N)=NS(=O)(=O)c1ccc(NC(=S)NC(=O)c2ccncc2)cc1	50µM*	/	-17%[59 µM]	-27%	?	3%
Cc1ccc(C)n1N1C(=O)/C(=C\c2ccc(Cl)cc2)SC1=S	-14%	-29%	?	40µM*	-68%	2.8µM*
Cc1ccc(-c2cnc(SCCNC(=O)c3ccco3)[nH]2)cc1	/	0%	45µM*	-21%	0%	-34%
COc1ccc(OC)c(S(=O)(=O)Nc2ccccc2C(=O)O)c1	16%	0%	?	-19%	36%	8%
COC(=O)c1ccc(C(NC(=O)OCc2ccccc2)/C(=C/[C@@H](C)C(=O)N(C)C)c2cccnc2)cc1 (some centres undefined)	20%	/	/	/	/	/
Cc1cc(Cl)ccc1NNC(N)=S	50µM*	/	20µM*	-23%	-7%	-31%
O=c1c(-c2ccc(F)cc2)nc2cnc(Nc3ccccc3)nc2n1C1CC1	22%	/	3%[12.7 µM]	/	/	/
CC1CCCCC1NC(=O)c1ccc(S(=O)(=O)NNC(=O)c2ccncc2)cc1 (centres undefined)	?	/	/	3.5µM*	27%	89µM*
CC1(C)CC(N2CCCC2)=CC(=[N+]2CCCCCC2)C1	-2%	-32%	?	?	4%	?
COc1ccc(OCC(=O)Nc2ccccc2Cl)cc1	19%	-10%	7%	-9%	19%	50µM*
Cc1ccc(N(Cc2cccs2)C(=O)c2ccccc2)cc1	/	/	8%[59 µM]	64%	106%	24%
O=C(Nc1nc(-c2ccc3c(c2)OCCO3)cs1)C1CCCC1	5%	-11%	45µM*	?	20%	?
CCOC(=O)C1CCCN(C(=O)Cn2ncc3c4ccccc4n(C)c3c2=O)C1 (centres undefined)	/	/	-25%[59 µM]	-6%	22%	-3%

Assay outcomes from PubChem BioAssay.
